# Target: AgAbp1
# Test: SPOT peptide array binding signal intensity (averaged, normalized) (arbitrary units (background-subtracted, floor 0; scale differs between SH3 domains)); higher = stronger binding of the SH3 domain to the peptide
# In short: (§1)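 Detection of bound protein relied on anti-GST antibody, an HRP anti-mouse secondary and luminol, with imaging and quantification in Genespotter. The bound protein was GST-fused SH3 domains from four yeast species, incubated at 10 μg/ml overnight at 4°C in TBS-based blocking buffer on cellulose membranes carrying synthetic 15-mer peptides with cysteines replaced by serines. Binding signal is normalized, background-subtracted spot intensity averaged over replicates, in arbitrary units that differ between domains.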
row,Binder,SPOT peptide array binding signal intensity
1,KDKSRPPRPPPKPLH,917

# Target: AgBbc1
# Test: as above
# In short: as §1
row,Binder,SPOT peptide array binding signal intensity
1,KDKSRPPRPPPKPLH,282

# Target: AgBem1-D1
# Test: as above
# In short: as §1
row,Binder,SPOT peptide array binding signal intensity
1,KDKSRPPRPPPKPLH,30

# Target: AgBzz1-D1
# Test: as above
# In short: as §1
row,Binder,SPOT peptide array binding signal intensity
1,KDKSRPPRPPPKPLH,257

# Target: AgBzz1-D2
# Test: as above
# In short: as §1
row,Binder,SPOT peptide array binding signal intensity
1,KDKSRPPRPPPKPLH,119

# Target: AgCyk3
# Test: as above
# In short: as §1
row,Binder,SPOT peptide array binding signal intensity
1,KDKSRPPRPPPKPLH,≤ 0

# Target: AgFus1
# Test: as above
# In short: as §1
row,Binder,SPOT peptide array binding signal intensity
1,KDKSRPPRPPPKPLH,≤ 0

# Target: AgHof1
# Test: as above
# In short: as §1
row,Binder,SPOT peptide array binding signal intensity
1,KDKSRPPRPPPKPLH,55.8

# Target: AgHse1
# Test: as above
# In short: as §1
row,Binder,SPOT peptide array binding signal intensity
1,KDKSRPPRPPPKPLH,27

# Target: AgLsb1
# Test: as above
# In short: as §1
row,Binder,SPOT peptide array binding signal intensity
1,KDKSRPPRPPPKPLH,7.5

# Target: AgLsb4
# Test: as above
# In short: as §1
row,Binder,SPOT peptide array binding signal intensity
1,KDKSRPPRPPPKPLH,11.5

# Target: AgMyo5
# Test: as above
# In short: as §1
row,Binder,SPOT peptide array binding signal intensity
1,KDKSRPPRPPPKPLH,≤ 0

# Target: AgNbp2
# Test: as above
# In short: as §1
row,Binder,SPOT peptide array binding signal intensity
1,KDKSRPPRPPPKPLH,138

# Target: AgRvs167
# Test: as above
# In short: as §1
row,Binder,SPOT peptide array binding signal intensity
1,KDKSRPPRPPPKPLH,1.33

# Target: AgSho1
# Test: as above
# In short: as §1
row,Binder,SPOT peptide array binding signal intensity
1,KDKSRPPRPPPKPLH,71.5

# Target: AgSla1-D1-D2
# Test: as above
# In short: as §1
row,Binder,SPOT peptide array binding signal intensity
1,KDKSRPPRPPPKPLH,≤ 0

# Target: AgSla1-D3
# Test: as above
# In short: as §1
row,Binder,SPOT peptide array binding signal intensity
1,KDKSRPPRPPPKPLH,7.5

# Target: CaAbp1-D1
# Test: as above
# In short: as §1
row,Binder,SPOT peptide array binding signal intensity
1,KDKSRPPRPPPKPLH,298

# Target: CaAbp1-D2
# Test: as above
# In short: as §1
row,Binder,SPOT peptide array binding signal intensity
1,KDKSRPPRPPPKPLH,780

# Target: CaBbc1
# Test: as above
# In short: as §1
row,Binder,SPOT peptide array binding signal intensity
1,KDKSRPPRPPPKPLH,240

# Target: CaBem1-D1
# Test: as above
# In short: as §1
row,Binder,SPOT peptide array binding signal intensity
1,KDKSRPPRPPPKPLH,382

# Target: CaBzz1-D1
# Test: as above
# In short: as §1
row,Binder,SPOT peptide array binding signal intensity
1,KDKSRPPRPPPKPLH,3930

# Target: CaBzz1-D2
# Test: as above
# In short: as §1
row,Binder,SPOT peptide array binding signal intensity
1,KDKSRPPRPPPKPLH,748

# Target: CaCyk3
# Test: as above
# In short: as §1
row,Binder,SPOT peptide array binding signal intensity
1,KDKSRPPRPPPKPLH,23.5

# Target: CaFus1
# Test: as above
# In short: as §1
row,Binder,SPOT peptide array binding signal intensity
1,KDKSRPPRPPPKPLH,≤ 0

# Target: CaHof1
# Test: as above
# In short: as §1
row,Binder,SPOT peptide array binding signal intensity
1,KDKSRPPRPPPKPLH,≤ 0

# Target: CaHse1
# Test: as above
# In short: as §1
row,Binder,SPOT peptide array binding signal intensity
1,KDKSRPPRPPPKPLH,67

# Target: CaLsb1
# Test: as above
# In short: as §1
row,Binder,SPOT peptide array binding signal intensity
1,KDKSRPPRPPPKPLH,0.5

# Target: CaLsb4
# Test: as above
# In short: as §1
row,Binder,SPOT peptide array binding signal intensity
1,KDKSRPPRPPPKPLH,158

# Target: CaMyo5
# Test: as above
# In short: as §1
row,Binder,SPOT peptide array binding signal intensity
1,KDKSRPPRPPPKPLH,≤ 0

# Target: CaNbp2
# Test: as above
# In short: as §1
row,Binder,SPOT peptide array binding signal intensity
1,KDKSRPPRPPPKPLH,88.5

# Target: CaRvs167
# Test: as above
# In short: as §1
row,Binder,SPOT peptide array binding signal intensity
1,KDKSRPPRPPPKPLH,8.67

# Target: CaRvs167-3
# Test: as above
# In short: as §1
row,Binder,SPOT peptide array binding signal intensity
1,KDKSRPPRPPPKPLH,0.5

# Target: CaSho1
# Test: as above
# In short: as §1
row,Binder,SPOT peptide array binding signal intensity
1,KDKSRPPRPPPKPLH,≤ 0

# Target: CaSla1-D1-D2
# Test: as above
# In short: as §1
row,Binder,SPOT peptide array binding signal intensity
1,KDKSRPPRPPPKPLH,602

# Target: CaSla1-D3
# Test: as above
# In short: as §1
row,Binder,SPOT peptide array binding signal intensity
1,KDKSRPPRPPPKPLH,21.5

# Target: ScAbp1
# Test: as above
# In short: as §1
row,Binder,SPOT peptide array binding signal intensity
1,KDKSRPPRPPPKPLH,670

# — the supplement of paper PMC4466140
